Pf growth 96h – P. falciparum growth inhibition at 96 hour, primary screen for plastid delayed-death inhibitors. P. falciparum luciferase reporter growth, 96 h. Potency, µM (titrated, usually from 28.7 µM), for the others: at the top dose activity change, negative = inhibition, most hits filed as inhibitors. 320,000 tested, 6.9% active; further: potency means the concentration at half of the fitted maximal effect
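Delayed-death screen, second-generation endpoint: infected erythrocytes, 2% hematocrit, 0.05% parasitemia final; 96 hours at 37 C, 5% CO2; luciferase detection reagent; luminescence decrease equals reduced growth.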
HCMV antiviral – human cytomegalovirus inhibition; HFF cells, HCMV-luciferase reporter, 72 h; hits give low values; activity change, negative = inhibition, % at 57.5 µM; 410,000 tested, 4.5% active; AID 1259415; in the data active means activity change below about -60%; inconclusive means no clear call, values can overlap the other calls; inactive means above about -39%
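Two compound doses tested in HFFs infected with HCMV-luciferase, MOI 1 PFU/cell, 72 h at 37C. Lysate luminescence read with OneGlo; data normalized against buffer-only and 10uM Salinomycin inhibitor controls.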
Giardia FBPA inh – blocks Giardia fructose-bisphosphate aldolase activity; A8B2U2; purified Giardia FBPA; Potency, µM (top dose mostly 59.6 µM), for the others: top-dose activity, negative = inhibition, hits mostly inhibitors; 290,000 tested, 0.71% active; AID 2451; further: potency means the concentration at half of the fitted maximal effect; nearly all actives have a fitted effect of over 55% in size
Target sequence (A8B2U2 whole entry, looked up): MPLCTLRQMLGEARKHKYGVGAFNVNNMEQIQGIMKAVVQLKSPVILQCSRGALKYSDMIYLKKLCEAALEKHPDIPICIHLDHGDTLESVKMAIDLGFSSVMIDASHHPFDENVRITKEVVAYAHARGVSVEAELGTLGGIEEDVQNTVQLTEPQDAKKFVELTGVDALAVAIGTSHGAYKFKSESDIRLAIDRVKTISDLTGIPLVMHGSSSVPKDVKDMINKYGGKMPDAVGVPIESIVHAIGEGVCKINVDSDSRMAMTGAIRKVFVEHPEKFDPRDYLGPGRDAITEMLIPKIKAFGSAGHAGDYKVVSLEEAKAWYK
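Giardia FBPA (40 nM reagent) was preincubated 10 min at RT with compound (up to 57.5 uM final), then substrate plus GAPDH/TPI/NAD/arsenate coupling system with diaphorase/resazurin was added; resorufin fluorescence (525/598 nm) was read after 20 min.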
Sm TGR block – S. mansoni TGR enzyme inhibition; purified TGR, DTNB reduction, TNB absorbance 405 nm; Potency, µM (titrated, usually from 114 µM), for the others: top-dose activity change, negative = inhibition, most hits filed as inhibitors; 360,000 tested, 3% active; AID 485364; further: potency means the concentration at half of the fitted maximal effect; nearly all actives have a fitted effect of over 60% in size
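First, TGR (20 nM dispensed) and NADPH were mixed with compound. Second, a 15 min room-temperature incubation followed. Third, further NADPH and then DTNB were added to start the reaction. Finally, TNB absorbance was monitored kinetically.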
Pf growth 48h – P. falciparum growth inhibition at 48 hours (one generation); Potency, µM (top dose mostly 28.7 µM), without a hit: at the highest dose activity change, negative = inhibition, most hits filed as inhibitors; P. falciparum luciferase growth in erythrocytes, 48 h; 310,000 tested, 5.9% active; further: potency means the concentration at half of the fitted maximal effect
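A one-generation exposure of luciferase-tagged malaria parasites in RPMI 1640/Albumax erythrocyte culture, 37 C and 5% CO2. Inhibition is inferred from decreased luminescence after adding detection reagent.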
* = called active by the depositor; [ ] = another dose, or the depositor's remark. Rows were chosen to be rich in hits. Some 14% of all compounds tested hit in one or more screens of this group. Unless noted, the call rests on the fitted dose curve; in most records, active means well fitted curve in the direction sought with a large enough effect; inconclusive means small, poorly fitted or top-dose-only effect, or another doubt; inactive means no such curve, though single readings can be large; an effect the other way counts as inactive or inconclusive. On the % scale 0 is the no-effect control and ±100 the full control effect.

Results for c1ccc(N2CCOCCOCCOCCOCC2)cc1 ?
Pf growth 96h: 33.2%; HCMV antiviral: 43.9; Giardia FBPA inh: -3.2%; Sm TGR block: 18.7%; Pf growth 48h: -2.8%

How did COc1ccccc1C1Nc2ccccc2NC2=C1C(=O)CC(C)(C)C2 (centres undefined) do in these assays?
Pf growth 96h: -24.0%; HCMV antiviral: 21.3; Giardia FBPA inh: 7.1%; Sm TGR block: 6.1%; Pf growth 48h: -7.6%

How did CC(=O)NC(C)(c1ccccc1)c1nc(-c2cncnc2)cs1 (centres undefined) do in these assays?
HCMV antiviral: -16.9

What do the screens show for `Cc1cc(Br)cn2c(Cc3ccccc3C(F)(F)F)c(-c3cccc(Cl)c3)nc12`?
HCMV antiviral: 26.0

Results for COc1ccccc1-c1c(-c2ccc(OCC(=O)NN)cc2O)n[nH]c1C(F)(F)F ?
Pf growth 96h: 7.38µM*; HCMV antiviral: -31.9; Giardia FBPA inh: 1.6%; Sm TGR block: -3.6%; Pf growth 48h: 8.28µM*

Results for CCCc1cc(NCCCO)n2c(nc3ccccc32)c1C#N ?
Pf growth 96h: 3.29µM*; HCMV antiviral: 65.9; Giardia FBPA inh: 0.3%; Sm TGR block: 13.4%; Pf growth 48h: inconclusive

Results for CN(C)NC(=O)c1ccsc1NC(=O)c1ccc(S(=O)(=O)N2CCCC2)cc1 ?
Pf growth 96h: 5.22µM*; HCMV antiviral: -33.4; Giardia FBPA inh: 2.6%; Sm TGR block: -12.3%; Pf growth 48h: 11.7µM*

Results for Cc1cccn2c(CN3CCSCC3)c(C(=O)N3CCOCC3)nc12 ?
Pf growth 96h: inconclusive; HCMV antiviral: -34.1; Giardia FBPA inh: 0.3%; Sm TGR block: 1.4%; Pf growth 48h: 19.2%

How did O=C(COC(=O)/C=C/c1ccco1)NCc1ccc(Cl)cc1 do in these assays?
Pf growth 96h: 9.8%; HCMV antiviral: 20.3; Sm TGR block: 17.8µM*; Pf growth 48h: 2.5%

How did Cc1ccc(S(=O)(=O)N2CCC(=O)N([C@H](COCc3ccc(Cl)cc3)Cc3ccccc3)CC2)cc1 do in these assays?
HCMV antiviral: 6.2; Giardia FBPA inh: -6.1%

Results for Clc1ccccc1CN1CCN(c2ncccn2)CC1 ?
Pf growth 96h: inconclusive; HCMV antiviral: -7.1; Giardia FBPA inh: -16.2%; Sm TGR block: -25.8%; Pf growth 48h: -3.6%

What do the screens show for `Cc1ccc(C(=O)Nc2ccccc2N2CCN(C(=O)C(C)C)CC2)cc1`?
HCMV antiviral: inconclusive; Giardia FBPA inh: 5.2%; Sm TGR block: 74.0%; Pf growth 48h: 9.28µM*

What do the screens show for `Cc1[nH]c(=O)[nH]c(=O)c1S(=O)(=O)Nc1ccc(F)cc1Cl`?
Pf growth 96h: inconclusive; HCMV antiviral: -24.0; Giardia FBPA inh: 2.2%; Sm TGR block: -1.5%; Pf growth 48h: 27.1%

Results for COc1ccccc1N1CCN(C(=O)CCC(=O)Nc2nnc(CC(C)C)s2)CC1 ?
Pf growth 96h: 4.4%; HCMV antiviral: inconclusive; Giardia FBPA inh: -12.0%; Sm TGR block: 17.4%; Pf growth 48h: 0.0%

What do the screens show for `O=C(COc1ccc(Cl)cc1)OCC(=O)N1CCOCC1`?
HCMV antiviral: -1.9

How did CC1CN(C(=O)c2ccc(COc3ccc(C(C)C)cc3)o2)CC(C)O1 (centres undefined) do in these assays?
Pf growth 96h: -5.4%; HCMV antiviral: 52.6; Giardia FBPA inh: -0.5%; Sm TGR block: 39.8µM*; Pf growth 48h: 23.3%

How did COc1ccc2oc(=N)c(C(=O)Nc3ccc(C)cc3)cc2c1 do in these assays?
Pf growth 96h: inconclusive; HCMV antiviral: 47.0; Giardia FBPA inh: 6.6%; Sm TGR block: -3.1%; Pf growth 48h: 120.3%

What do the screens show for `CN(C(=O)c1ccc(NC(=O)Cc2ccc(NC(=O)C3CCN(C(=O)C4CCC4)CC3)cc2)cc1)C1CC1`?
Pf growth 96h: 9.28µM*; HCMV antiviral: 28.7; Sm TGR block: -1.1%; Pf growth 48h: inconclusive

How did CCOC(=O)c1cn(CC)c2cc(N3CCOCC3)c(F)cc2c1=O do in these assays?
Pf growth 96h: 14.4%; HCMV antiviral: 21.1; Giardia FBPA inh: 0.5%; Sm TGR block: -2.4%; Pf growth 48h: 1.85µM*

How did Cc1ccccc1OC(=O)c1snnc1C do in these assays?
HCMV antiviral: -1.4; Sm TGR block: 7.0%

How did COc1cc(Cl)c(NC2=CC(=O)C(=O)c3ccccc32)c(OC)c1 do in these assays?
Pf growth 96h: inconclusive; HCMV antiviral: -97.0*; Sm TGR block: inconclusive; Pf growth 48h: 0.37µM*

What do the screens show for `FC(F)C(F)(F)Oc1cccc(Nc2nccn3c(-c4cccc5ccccc45)cnc23)c1`?
HCMV antiviral: 3.2

What do the screens show for `COc1ccc2cc3cc(C(=O)NCc4cccs4)oc3nc2c1`?
Pf growth 96h: -6.5%; HCMV antiviral: -19.6; Giardia FBPA inh: -4.4%; Sm TGR block: 0.9%; Pf growth 48h: 5.86µM*

What do the screens show for `O=C(O)c1cccc(NC2=C(Cl)C(=O)c3ccccc3C2=O)c1`?
Pf growth 96h: -23.1%; HCMV antiviral: -99.6*; Giardia FBPA inh: inconclusive; Sm TGR block: 1.58µM*; Pf growth 48h: 27.0%

What do the screens show for `CCCCCc1cc(=O)oc2c(C(CCN3CCCCC3)c3cc(OC)c(OC)c(OC)c3)c(OC)cc(OC)c12` (centres undefined)?
Pf growth 96h: 2.33µM*; HCMV antiviral: -11.5; Giardia FBPA inh: -3.1%; Sm TGR block: -8.2%; Pf growth 48h: 5.22µM*

Results for CN1CCN(c2cc3c(cc2F)c(=O)c(C(=O)O)cn3-c2ccc(F)cc2)CC1 ?
Pf growth 96h: 6.75µM*; Pf growth 48h: inconclusive

How did CN(C)C(CNC(=O)c1ccc(Br)cc1)c1ccco1 (centres undefined) do in these assays?
Pf growth 96h: 26.6%; HCMV antiviral: -37.3; Giardia FBPA inh: 1.8%; Sm TGR block: -4.7%; Pf growth 48h: 5.9%[0.00184 µM]

What do the screens show for `COc1ccc(C(C)=O)cc1CSc1nc2ccccc2c(=O)n1-c1ccccc1C`?
Pf growth 96h: 2.33µM*; HCMV antiviral: -26.9; Giardia FBPA inh: -5.2%; Sm TGR block: -20.3%; Pf growth 48h: 11.7µM*

How did O=C(CCC1CCCC1)Nc1cc(Cl)ccc1N1CCOCC1 do in these assays?
Pf growth 96h: 8.28µM*; HCMV antiviral: inconclusive; Sm TGR block: 3.0%; Pf growth 48h: inconclusive

What do the screens show for `Cn1nc(C(=O)NCc2ccccc2)cc1C(=O)NCc1ccccc1`?
Pf growth 96h: inconclusive; HCMV antiviral: 90.0; Giardia FBPA inh: 14.2%; Sm TGR block: 72.7%; Pf growth 48h: 0.0%

How did COC(=O)c1ccc(C2/C(=C(\O)c3ccc(OC)c(C)c3)C(=O)C(=O)N2c2cc(C)on2)cc1 (centres undefined) do in these assays?
Pf growth 96h: 0.3%; HCMV antiviral: 28.5; Giardia FBPA inh: 8.0%; Sm TGR block: 6.4%; Pf growth 48h: 41.7%

Bioassay records deposited in PubChem by National Center for Advancing Translational Sciences (NCATS).
